Measured values from PubChem BioAssay (NCATS).
“And” between values parts separate entries of the source, which are not always exact repeats. Equal values may be shown once. Inconclusive results are not listed. Where a call stands in place of a potency, no number is given. The source made the active and inactive calls. Unless noted, calls come from the whole dose curve; as a rule, active = well fitted curve in the direction sought with a large enough effect; inconclusive = small, poorly fitted or top-dose-only effect, or another doubt; inactive = no such curve, though single readings can be large; an effect the other way counts as inactive or inconclusive.

Assays:
[1] = Cell Viability - Jurkat (AID 426;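 active = dose-dependent loss of cell ATP signal giving a full or clear fitted curve, ranked by lower potency value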;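 note: potency is the fitted concentration of half-maximal effect; cells exposed to compound for 40 hours at 37 °C before ATP read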); settings: qHTS
Outline: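 Seed 5000 Jurkat E6-1 cells/well; add compound; incubate 40 hr at 37 °C; add CellTiter-Glo; wait 20 min at room temperature; read luminescence. Fit concentration-response with Hill equation for AC50.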

[2] = Cell Viability - Hek293 (AID 427;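 active = compounds whose dose-response curve shows a full or clear partial loss of cell viability, called from curve shape rather than a numeric limit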;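 note: potency is the fitted concentration of half-maximal effect; cells exposed to compound for 40 hours at 37 °C before reading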); settings: qHTS
Outline: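 qHTS, human embryonic kidney (adenovirus-transformed) cells; 40 hr cpd, 37 °C; CellTiter-Glo ATP luminescence. Norm: DMSO = 0, 100 uM tamoxifen = 100% inhibition. Hill-fit AC50.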

[3] = Cell Viability - HUV-EC-C (AID 542); settings: HUV-EC-C endothelial cell viability, qHTS; series mostly up to 92.2 µM;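 note: cells exposed to compound for 40 hours; nearly all actives have a fitted effect of over 35% in size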
Outline: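 Decrease in cellular ATP, quantified by luciferase luminescence, reflects toxicity in normal human vascular endothelial HUV-EC-C cells given compound for 40 hr in complete culture medium. Values are AC50s from concentration-response curves.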

[4] = Cell Viability - H-4-II-E (AID 543); settings: H-4-II-E rat hepatoma viability; series mostly up to 92.2 µM;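 note: cells exposed to compound for 40 hours; nearly all actives have a fitted effect of over 35% in size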
Outline: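 Here, cytotoxicity is measured in the rat hepatoma line H-4-II-E as loss of intracellular ATP after 40 hr compound treatment, detected by luciferase luminescence.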

[5] = Cell Viability - SH-SY5Y (AID 544); settings: SH-SY5Y neuroblastoma cell viability; series mostly up to 92.2 µM;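 note: cells exposed to compound for 40 hours; nearly all actives have a fitted effect of over 55% in size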
Outline: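 Cytotoxicity is scored as a concentration-dependent fall in intracellular ATP in human SH-SY5Y cells treated 40 hr in complete culture medium. Potency is expressed as AC50 from a Hill equation fit.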

[6] = Cellular Toxicity (caspase-3) SHSY5Y (AID 657); settings: SH-SY5Y caspase-3 activation, DMSO zero, 10 µM staurosporine = 100%; series mostly up to 91.7 µM;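 note: cells exposed to compound for 16 hours at 37 °C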
Outline: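 Luminescent caspase-3/7 readout (aminoluciferin release) in SH-SY5Y cells after 16 h compound exposure in complete medium. Activity scaled between DMSO basal and 10 uM staurosporine as 100%; concentration-response fitted to Hill equation for AC50.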

[7] = Cellular Toxicity (caspase-3) SK-N-SH (AID 661); settings: SK-N-SH caspase-3 activation, qHTS, DMSO as zero, staurosporine as full; series mostly up to 91.7 µM
Outline: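 Caspase 3/7 activation is measured as a luminescence increase from aminoluciferin released by substrate cleavage in SK-N-SH cells after 16 hr compound treatment; values are AC50 from concentration-response curves.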

[8] = Cellular Toxicity (caspase-3) H-4-II-E (AID 663); settings: H-4-II-E rat hepatoma; Potency: caspase-3 activation; series mostly up to 92.2 µM;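 note: cells exposed to compound for 16 hr before readout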
Outline: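 Apoptosis induction is scored as increased luminescence from caspase 3/7 substrate cleavage in rat hepatoma H-4-II-E cells exposed to compound for 16 hr. Activity is scaled between DMSO and 100 uM tamoxifen.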

[9] = Cellular Toxicity (caspase-3) N2a (AID 665); settings: N2a cells, luminescence, normalized: DMSO 0%, 10 µM staurosporine 100%; series mostly up to 92.2 µM;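 note: compound exposure lasted 16 h at 37 °C before readout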
Outline: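 Plated mouse neuroblastoma N2a cells received titrated compounds for 16 h in complete medium. Caspase activity was then detected with a peptide-aminoluciferin luminescent reagent.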

[10] = Cellular Toxicity (caspase-3) NIH 3T3 (AID 666); settings: NIH 3T3 caspase-3 activation, apoptosis/toxicity, 0% DMSO, 100% is 100 µM tamoxifen; series mostly up to 92.2 µM;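 note: caspase signal read after 16 h compound exposure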
Outline: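 Concentration-response qHTS in NIH 3T3 mouse fibroblasts scores caspase-3/7 activation as rising luminescence after 16 hr compound exposure. Signals are scaled between DMSO-only and 100 uM tamoxifen.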

[11] = Cell Viability - LYMP1-002 - Assay at 16 hr (AID 948); settings: LYMP1-002 lymphoblastoid cell viability; series mostly up to 92.2 µM
Outline: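 LYMP1-002 human lymphoblastoid cells, 2500/well; 5 hr 37 C; cpd 16 hr 37 C; CellTiter-Glo 30 min RT; luminescence (ATP). Concentration-response, Hill-fit AC50. Pos ctrl tetraoctylammonium bromide.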

[12] = MultiTox-Fluor Cytotoxicity Assay - LYMP1-002 - Live Cells (AID 955); settings: LYMP1-002 lymphoblastoid live-cell protease fluorescence viability; series mostly up to 46.1 µM
Outline: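 Cytotoxicity in the human lymphoblastoid line LYMP1-002 is measured as loss of live-cell protease activity after 16 h treatment in complete culture medium. AC50 is derived from Hill-equation fits of qHTS concentration-response data.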

[13] = MultiTox-Fluor Cytotoxicity Assay - LYMP1-003 - Dead Cells (AID 961); settings: LYMP1-003 lymphoblastoid cells, dead-cell protease fluorescence; series mostly up to 92.2 µM;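 note: cells exposed to compound for 16 h at 37 °C; nearly all actives have a fitted effect of over 70% in size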
Outline: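 LYMP1-003 lymphoblastoid, 2500 cells/well, 5 hr settle then 16 hr cpd at 37 C; MultiTox-Fluor reagent 60 min RT; Ex/Em 485/520 dead-cell signal; norm. DMSO = 0%, 15 uM tetraoctylammonium bromide = 100%; Hill AC50.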

[14] = Cell Viability - LYMP2-003 (AID 965); settings: LYMP2-003 lymphoblastoid cell viability; series mostly up to 92.2 µM;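 note: cells exposed to compounds for 24 h before reading; nearly all actives have a fitted effect of over 50% in size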
Outline: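 CellTiter-Glo luminescence (cellular ATP) after 24 h compound exposure at 37 C in complete medium; 2500 cells/well, 5 h settling beforehand. Concentration-response fitted to standard Hill equation for AC50. Tetraoctylammonium bromide served as positive control.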

[15] = Cell Viability - LYMP2-018 (AID 985); settings: LYMP2-018 lymphoblastoid cells, viability (qHTS); series mostly up to 92.2 µM;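 note: compound exposure lasted 24 hr at 37 °C; nearly all actives have a fitted effect of over 50% in size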
Outline: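 Acute cytotoxicity is scored as a concentration-dependent drop in intracellular ATP after 24 hr exposure of the lymphoblastoid line in complete culture medium, measured by luciferase luminescence. Potency is expressed as AC50 from Hill modelling.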

[16] = Cell Viability - LYMP2-020 (AID 986); settings: series mostly up to 92.2 µM; note: nearly all actives have a fitted effect of over 55% in size
Outline: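 Acute cytotoxicity in a human lymphoblastoid line is scored as a concentration-dependent fall in cellular ATP after 24 hr at 37 C in complete medium. The positive control is tetraoctylammonium bromide, and potency is given as Hill-fit AC50.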

[17] = Cell Viability - LYMP2-022 (AID 987); settings: LYMP2-022 lymphoblastoid cell viability; series mostly up to 92.2 µM;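 note: cells exposed to compound for 24 hr; nearly all actives have a fitted effect of over 55% in size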
Outline: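 Acute toxicity in a human lymphoblastoid line is scored as decreased intracellular ATP after 24 hr compound treatment at 37 C. ATP is measured by CellTiter-Glo luminescence; curves are fitted with the Hill equation to give AC50.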

[18] = Cell Viability - LYMP2-024 (AID 988); settings: LYMP2-024 lymphoblastoid cell viability; series mostly up to 92.2 µM;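 note: cells exposed to compound for 24 hr at 37 °C; nearly all actives have a fitted effect of over 60% in size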
Outline: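 Acute toxicity is measured as concentration-dependent loss of intracellular ATP in a human lymphoblastoid line treated 24 hours at 37 C. Luciferase luminescence quantifies ATP; AC50 values come from standard Hill-equation modelling.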

[19] = qHTS assay for small molecule antagonists of retinoid X receptor alpha signaling (AID 588546); settings: HEK293T RXRa-UAS-bla, beta-lactamase ratio, antagonist mode; measured here: W530 green channel, cytotoxicity proxy;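 note: cells stimulated with 9-cis-retinoic acid as agonist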
Outline: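 Beta-lactamase reporter inhibition, read as CCF4 fluorescence ratio (ex 405, em 460/530 nm) after 2 h at RT. HEK293T UAS-bla cells, 2500/well, were stimulated with 9-cis-RA at 500 or 100 nM final alongside test compound for 18 h at 37 C.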

[20] = qHTS assay for cell viability of HEK293 cells (AID 743288); settings: ATP luminescence (CellTiter-Glo), 18 h; max response: stronger effect = lower value; note: nearly all actives have a fitted effect of over 50% in size
Outline: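 Environmental chemicals tested in qHTS format against parental HEK293 cells; 18 h treatment, 37 C; read-out ATP luminescence (CellTiter-Glo), 30 min RT development.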

SMILES	Potency [1]	Potency [2]	outcome [3]	Potency [4]	Potency [5]	outcome [6]	outcome [7]	Potency [8]	outcome [9]	outcome [10]	Potency [11]	Potency [12]	Potency [13]	Potency [14]	Potency [15]	Potency [16]	Potency [17]	Potency [18]	max response [19]	max response [20]
CCCCOCCO	> 92 µM (inactive)	> 92 µM (inactive)	inactive	inactive	inactive	inactive	inactive	inactive	inactive	inactive	inactive	inactive	inactive	inactive	inactive	inactive	inactive	inactive	-0.95% and -3.08% and -12.9%	4.48% (inactive) and -11.2% (inactive) and -7.95% (inactive)
Cc1ccccc1C	> 92 µM (inactive)	> 92 µM (inactive)	inactive	inactive	inactive	inactive	inactive	inactive	inactive	inactive	inactive	inactive	inactive	inactive	inactive	inactive	inactive	inactive	-1.73% and -2.63%	-12.4% (inactive) and -5.18% (inactive)
O=C(O)c1ccc(O)cc1O	> 92 µM (inactive)	> 92 µM (inactive)	inactive	inactive	inactive	inactive	inactive	inactive	inactive	inactive	inactive	inactive	inactive	inactive	inactive	inactive	inactive	inactive	-5.6%	-11.1% (inactive) and 9.9% (inactive)
c1ccccc1	> 92 µM (inactive)	> 92 µM (inactive)	inactive	inactive	inactive	inactive	inactive	inactive	inactive	inactive	inactive	inactive	inactive	inactive	inactive	inactive	inactive	inactive	6.17% [middle of 4 runs]	0.515% (inactive) [middle of 4 runs]
Cc1c(N=C=O)cccc1N=C=O	> 92 µM (inactive)	> 92 µM (inactive)	inactive	inactive	inactive	inactive	inactive	inactive	inactive	inactive	inactive	inactive	inactive	inactive	inactive	inactive	inactive	inactive	-2.03% and -4.55%	8.57% (inactive) and -7.81% (inactive)
C1OCOCO1	> 92 µM (inactive)	> 92 µM (inactive)	inactive	inactive	inactive	inactive	inactive	inactive	inactive	inactive	inactive	inactive	inactive	inactive	inactive	inactive	inactive	inactive	-18.1%	-3.72% (inactive)
O=C1CCc2ccccc2O1	> 92 µM (inactive)	> 92 µM (inactive)	inactive	inactive	inactive	inactive	inactive	inactive	inactive	inactive	inactive	inactive	inactive	inactive	inactive	inactive	inactive	inactive	-3.35%	-0.285% (inactive)
CCC(C)c1ccccc1O (stereo not given)	> 92 µM (inactive)	> 92 µM (inactive)	inactive	inactive	inactive	inactive	inactive	inactive	inactive	inactive	inactive	inactive	inactive	inactive	inactive	inactive	inactive	inactive	-6.22% and -6.2% and -6.14%	12.6% (inactive) and 1.15% (inactive) and -2.8% (inactive)
COC(=O)c1ccc(C)cc1	> 92 µM (inactive)	> 92 µM (inactive)	inactive	inactive	inactive	inactive	inactive	inactive	inactive	inactive	inactive	inactive	inactive	inactive	inactive	inactive	inactive	inactive	-12.4% and -3.35%	4.41% (inactive) and -4.05% (inactive)
C/C=C\c1ccc(OC)cc1	> 92 µM (inactive)	> 92 µM (inactive)	inactive	inactive	inactive	inactive	inactive	inactive	inactive	inactive	inactive	inactive	inactive	inactive	inactive	inactive	inactive	inactive	1.79%	8.66% (inactive)
Cc1ccc([N+](=O)[O-])c(C)c1	> 92 µM (inactive)	> 92 µM (inactive)	inactive	inactive	inactive	inactive	inactive	inactive	inactive	inactive	inactive	inactive	inactive	inactive	inactive	inactive	inactive	inactive	-2.42% and -7.16%	0.892% (inactive) and -5.18% (inactive)
CCCCCCCCCCCCCCC1CO1 (stereo not given)	> 92 µM (inactive)	> 92 µM (inactive)	inactive	inactive	inactive	inactive	inactive	inactive	inactive	inactive	inactive	inactive	inactive	inactive	inactive	inactive	inactive	inactive	-4.45% and -4.75%	-3.91% (inactive) and -17.2% (inactive)
